Pol kappa inh – qHTS for Inhibitors of Polymerase Kappa | Potency, µM (series often up to 107 µM), for the others: top-dose activity, negative = inhibition, actives largely listed as inhibitors | 400,000 tested, 0.53% active | DNA polymerase kappa (Homo sapiens), Q9UBT6 | purified Pol kappa, fluorescent DNA synthesis assay, 10 min; further: potency means the concentration at half of the fitted maximal effect; on the % scale 0 is the no-effect control and ±100 the full control effect
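Readout: fluorescence, taken kinetically at 0 and 10 min. Conditions: 10 nM Pol kappa, 15 min RT compound preincubation, 50 nM substrate final. Controls: enzyme-free buffer wells.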
Pol iota inh – qHTS for Inhibitors of Polymerase Iota; DNA polymerase iota (Homo sapiens), Q9UNA4; Pol iota fluorescent replication assay, 10 min; Potency, µM (series often up to 115 µM), for the others: at the highest dose activity, negative = inhibition, most hits filed as inhibitors; 390,000 tested, 1% active; further: potency means the concentration at half of the fitted maximal effect
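Pol iota at 10 nM preincubated 15 min with compounds at room temperature; reaction started with fluorescent substrate, 50 nM final. Fluorescence read kinetically at 0 and 10 min; buffer-only wells as negative control.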
WRN helicase inh – qHTS for Inhibitors of WRN Helicase. Bifunctional 3'-5' exonuclease/ATP-dependent helicase WRN (Homo sapiens), Q14191. WRN helicase unwinding, fluorescent forked duplex, kinetic. Potency, µM (top dose mostly 114 µM), without a hit: at the highest dose activity change, negative = inhibition, usual class: inhibitors. 360,000 tested, 0.46% active. AID 651768, 2012; further: potency means the concentration at half of the fitted maximal effect; on the % scale 0 is the no-effect control and ±100 the full control effect; nearly all actives have a fitted effect of over 55% in size
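Primary qHTS, 1536-well format. 20 nM WRN + compound, 15 min RT; start with 100 nM forked fluorophore/quencher duplex, 2 mM ATP (final); kinetic read ex 525/em 598 nm.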
Pol eta inh-1 – qHTS for Inhibitors of Polymerase Eta; DNA polymerase eta (Homo sapiens), Q9Y253; recombinant Pol eta, fluorescent DNA replication assay; Potency, µM (titrated, usually from 114 µM), inactives show at the highest dose activity change, negative = inhibition, most hits filed as inhibitors; 390,000 tested, 1.2% active; AID 588591, 2011; further: potency means the concentration at half of the fitted maximal effect; on the % scale 0 is the no-effect control and ±100 the full control effect
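Pol eta at 10 nM preincubated with compounds 15 min at room temperature; reaction started with fluorescent substrate (50 nM final) and read kinetically at 0 and 10 min.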
FEN1 inhibitor – qHTS Assay for the Inhibitors of Human Flap endonuclease 1 (FEN1); Recombinant FEN1 flap cleavage, fluorescence, 15 min; P39748; AID 588795, 2011; 390,000 tested, 0.35% active; Potency, µM (series often up to 114 µM), for inactives: at the top dose activity change, negative = inhibition, most hits filed as inhibitors; further: potency means the concentration at half of the fitted maximal effect; on the % scale 0 is the no-effect control and ±100 the full control effect; nearly all actives have a fitted effect of over 65% in size
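Potency values derive from four-parameter Hill fits of normalized qHTS data. The reaction used 10 nM FEN1 preincubated 15 min at room temperature with compound, then 50 nM DNA substrate, read at 0 and 15 min.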
POLB inh – qHTS Assay for Inhibitors of DNA Polymerase Beta; P06746; Pol beta primer extension/strand displacement, fluorescence kinetic; Potency, µM (series often up to 114 µM), without a hit: top-dose activity change, negative = inhibition, actives largely listed as inhibitors; 340,000 tested, 1.3% active; further: potency means the concentration at half of the fitted maximal effect; on the % scale 0 is the no-effect control and ±100 the full control effect
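Curves were derived by four-parameter Hill fits of normalized qHTS data. The kinetic fluorescent primer-extension read was taken at 0 and 10 min after 50 nM substrate, following a 15 min room-temperature preincubation of 10 nM enzyme with compounds.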
BAZ2B inh – qHTS Assay for Inhibitors of BAZ2B: Hit Validation | shares compounds with Pol kappa inh | AlphaScreen BAZ2B / biotin-H3K14Ac peptide displacement | Potency, µM, actives largely listed as inhibitors | 25 tested, 100% active | AID 588809, 2011; calls by dose curve
BAZ2B bead ctr – qHTS Assay for Inhibitors of BAZ2B: Hit Validation in AlphaScreen Counterscreen; shares compounds with Pol kappa inh; AlphaScreen biotin-His6 peptide bead counterscreen, signal decrease; Potency, µM (top dose mostly 57.1 µM), for inactives: at the top dose activity change, negative = inhibition, usual class: inhibitors; 25 tested, under 10 active; AID 588859, 2011;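 active means clear concentration-dependent signal drop in the bead assay lacking the target, so a primary-screen artifact; inconclusive means weak, partial or single-dose response; inactive means no response, so a real primary hit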
TbPGK inh – qHTS for inhibitors of Phosphogylcerate Kinase: Hit Validation Screen | AID 686980, 2013 | 500 tested, 79% active | Potency, µM (series often up to 57.5 µM), without a hit: at the top dose activity change, negative = inhibition, actives largely listed as inhibitors | shares compounds with Pol kappa inh | TbPGK coupled GAPDH assay, Kinase-Glo luminescence; further: potency means the concentration at half of the fitted maximal effect; on the % scale 0 is the no-effect control and ±100 the full control effect; nearly all actives have a fitted effect of over 65% in size
POLI cherry-pick – qHTS for Inhibitors of Polymerase Iota: Confirmatory Assay for Cherry-picked Compounds; shares compounds with Pol kappa inh; Pol iota primer extension, TAMRA/BHQ fluorescence; Potency, µM, most hits filed as inhibitors; 1,500 tested, 77% active; AID 720496, 2013; further: potency means the concentration at half of the fitted maximal effect
Pol eta inh-2 – qHTS for Inhibitors of Polymerase Eta: Confirmatory Assay for Cherry-picked Compounds | AID 720502, 2013 | Potency, µM, usual class: inhibitors | Pol eta primer extension, TAMRA/BHQ fluorescence, 10 min | 2,600 tested, 64% active | shares compounds with Pol eta inh-1; further: potency means the concentration at half of the fitted maximal effect
Active calls of the source: *; [ ] = dose if it differs, or a comment. Only some compounds are listed: those with a hit (about 2.4% of all), similar ones and a draw of the others. Unless noted, the call rests on the fitted dose curve; in most records, active means well fitted curve in the direction sought with a large enough effect; inconclusive means small, poorly fitted or top-dose-only effect, or another doubt; inactive means no such curve, though single readings can be large; an effect the other way counts as inactive or inconclusive.

`O=C(O)c1cccc2c1NC(C(=O)O)C1CC(Sc3ccccc3[N+](=O)[O-])C(Cl)C21` (stereo not given) gave Pol kappa inh 8.9µM*, Pol iota inh 4µM*, WRN helicase inh 32µM*, Pol eta inh-1 3.2µM*, FEN1 inhibitor 45µM*, POLB inh 2.8µM* and TbPGK inh 13µM*.
Screening Cc1cc(/C=C2\C(=O)NC(=O)N(c3cccc(F)c3)C2=O)c(C)n1-c1cc(C(=O)O)cc(C(=O)O)c1 returned Pol kappa inh 50µM*, Pol iota inh 16µM*, WRN helicase inh inconclusive, Pol eta inh-1 10µM*, FEN1 inhibitor inconclusive, POLB inh 22µM*, POLI cherry-pick inconclusive and Pol eta inh-2 21*.
`CC(C)n1c(O)c(C2c3cc(Cl)ccc3Oc3[nH]c(=O)n(C(C)C)c(=O)c32)c(=O)[nH]c1=O` (stereo not given) gave Pol kappa inh -7%, Pol iota inh 16µM*, WRN helicase inh 35µM*, Pol eta inh-1 inconclusive, FEN1 inhibitor -14% and POLB inh 8%.
CCOc1ccc(N2C(=O)NC(=O)/C(=C\c3cc(OC)c(OC)cc3[N+](=O)[O-])C2=O)cc1 was read as Pol kappa inh -18%, Pol iota inh inconclusive, WRN helicase inh inconclusive, Pol eta inh-1 -5%, FEN1 inhibitor -4% and POLB inh 16%.
Screening CCCNC(=O)c1ccc2c(=O)n3c(-c4ccc(C)cc4)csc3nc2c1 returned Pol kappa inh -14%, Pol iota inh inconclusive, WRN helicase inh 5%, Pol eta inh-1 4%, FEN1 inhibitor inconclusive, POLB inh -5%, BAZ2B inh 4.5* and BAZ2B bead ctr 13µM*.
O=C1NC(=O)N(Cc2ccc(F)cc2)C(=O)/C1=C\c1ccc(N2CCCC2)cc1 was read as Pol kappa inh inconclusive, Pol iota inh 14µM*, WRN helicase inh inconclusive, Pol eta inh-1 32µM*, FEN1 inhibitor inconclusive, POLB inh 35µM*, POLI cherry-pick 67* and Pol eta inh-2 60*.
CCCCCCC(=O)O[C@H]1CC[C@H]2[C@@H]3CCC4CC(=O)C=C(C)[C@]4(C)[C@H]3CC[C@]12C (stereo not given in full) was read as Pol kappa inh 3%[19.4 µM].
`CCOP(=S)(OCC)SCSc1ccc(Cl)cc1` gave Pol kappa inh 15µM*.
For c1ccc([Se]c2c(-c3ccccc3)[se]c3ccccc23)cc1 the results were Pol kappa inh -13%[60.1 µM].
`Cc1c(C(=O)c2cccc3ccccc23)c2cccc3c2n1[C@@H](CN1CCOCC1)CO3` gave Pol kappa inh -10%[60.1 µM].
Screening Cc1ccnc(-n2c(C)cc(C=C3C(=O)N(C)C(=S)N(C)C3=O)c2C)c1 returned Pol kappa inh -25%, Pol iota inh inconclusive, WRN helicase inh inconclusive, Pol eta inh-1 8%, FEN1 inhibitor -1% and POLB inh 13%.
For [Cl-].[Cl-].[Hg+2] the results were Pol kappa inh -29%[60.1 µM].
COc1cc2c(cc1OC)[C@@]13CCN4CC5=CCOC6CC(=O)N2C1[C@H]6[C@@H]5C[C@@H]43 (stereo not given in full) was read as Pol kappa inh -9%[60.1 µM].
C/C(=C/CCC(C)[C@H]1CC[C@@]2(C)C3=C(CC[C@]12C)[C@@]1(C)CCC(=O)C(C)(C)[C@@H]1CC3)C(=O)O (stereo not given in full) was read as Pol kappa inh -17%, Pol iota inh -26%, WRN helicase inh 79µM*, Pol eta inh-1 79µM*, FEN1 inhibitor 50µM*, POLB inh -18% and Pol eta inh-2 inconclusive.
Screening NCC#Cc1ccccc1 returned Pol iota inh 2%[58.9 µM], Pol eta inh-1 0%[57.1 µM] and POLB inh 7%[57.1 µM].
For Cc1cc(C)cc(N2C(=O)NC(=O)/C(=C\c3cccn3-c3ccc(Cl)cc3)C2=O)c1 the results were Pol kappa inh -11%, Pol iota inh inconclusive, WRN helicase inh -12%[57.1 µM], Pol eta inh-1 22µM*, FEN1 inhibitor 1% and POLB inh 6%.
Screening CCN1C[C@]2(COC)CC[C@H](O)[C@@]34[C@@H]5C[C@H]6[C@@H](OC)[C@H]5[C@](O)(C[C@@H]6OC)[C@@](O)([C@@H](OC)[C@H]23)[C@@H]14 returned Pol kappa inh -4%[12 µM].
For O=C(O)CCn1cc(C=C2C(=O)NC(=S)NC2=O)c(-c2cc3ccccc3oc2=O)n1 the results were Pol kappa inh inconclusive, Pol iota inh 40µM*, WRN helicase inh inconclusive, Pol eta inh-1 20µM*, FEN1 inhibitor inconclusive, POLB inh -25%, POLI cherry-pick 67* and Pol eta inh-2 30*.
For C=C1C(=O)O[C@H]2C[C@@H](C)[C@@H]3C=CC(=O)[C@@]3(C)C[C@H]12 the results were Pol kappa inh -1%, Pol iota inh inconclusive, WRN helicase inh 9%, Pol eta inh-1 -12%, FEN1 inhibitor 1% and POLB inh -1%.

High-throughput results as filed in PubChem BioAssay.
